The text below walks through data of PubChem BioAssay (EPA / NIEHS).

The nature of assay [1]: ATG_CRE_CIS: Attagene CIS-FACTORIAL HepG2 Assay for human cAMP Responsive Element (CRE) binding protein 3 (AID 2282926). Particulars: HepG2 CRE cis-reporter, Attagene multiplexed mRNA; actives raise or lower the signal. The method in brief: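 HepG2 cells transiently transfected with a multiplexed reporter library (CRE-driven unit among them) were dosed for 24 h. Reporter mRNA was quantified by RT-PCR, fluorescent labelling, HpaI digestion and capillary electrophoresis, with bidirectional fitting against DMSO baseline.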

Assay [2] has as its target CCAAT/enhancer-binding protein beta (Homo sapiens) (UniProt P17676). The assay can be described thus: ATG_C_EBP_CIS: Attagene CIS-FACTORIAL HepG2 Assay for human CCAAT/Enhancer Binding Protein (C/EBP) beta (AID 2282927). The following applies: HepG2 Attagene cis-factorial transcription factor reporter; actives raise or lower the signal. An outline of the steps: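 Endogenous transcription factor activity in human liver HepG2 cells is inferred from induction of a CEBPB-linked reporter mRNA. Exposure lasts 24 h; activity is fitted in both directions relative to DMSO.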

Assay [3] can be described thus: ATG_CMV_CIS: Attagene CIS-FACTORIAL HepG2 Assay for human CMV (Internal Marker) (AID 2282928).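 Note: endpoint acts as a background internal control marker rather than a target.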 Particulars: HepG2 CMV promoter reporter, transcription factor profiling; actives raise or lower the signal. An outline of the steps: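 Cell system: HepG2, transiently transfected multiple reporter units under cis promoters. Exposure: 24 h. Detection: RT-PCR, FAM labeling, HpaI digestion, capillary electrophoresis. Analysis: bidirectional, DMSO baseline.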

Assay [4] in a line: ATG_DR4_LXR_CIS: Attagene CIS-FACTORIAL HepG2 Assay for human Liver X Receptor (LXR), DR4 submotif (AID 2282929). The following applies: HepG2 Attagene DR4 cis-reporter, mRNA transcription; actives raise or lower the signal. An outline of the steps:
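Endogenous factor activity at a DR4 cis-element is read as reporter mRNA in transiently transfected HepG2 cells. Exposure lasts 24 h; transcripts are amplified, fluorescently labelled and sized by capillary electrophoresis, with DMSO as baseline.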

Assay [5] concerns the target Aryl hydrocarbon receptor (Homo sapiens) (UniProt P35869). The experiment in a line: ATG_Ahr_CIS: Attagene CIS-FACTORIAL HepG2 Assay for human Aryl Hydrocarbon Receptor (Ahr) (AID 2282930). The following applies: HepG2 AhR cis-factorial reporter transcription; actives raise or lower the signal. An outline of the steps:
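Transient MRTU transfection of HepG2 → 24 h compound exposure → total RNA, oligo(dT) RT → PCR, 6-FAM extension, HpaI cut → CE fluorescence. DMSO = baseline; bidirectional curve fit.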

Assay [6] is described as follows: ATG_AP_1_CIS: Attagene CIS-FACTORIAL HepG2 Assay for human Activator Protein 1 (AP-1) (AID 2282931). The following applies: HepG2 Attagene cis-factorial AP-1 reporter mRNA; actives raise or lower the signal. The method in brief: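 Fluorescence of labelled PCR fragments separated by capillary electrophoresis gives reporter mRNA levels. HepG2 with transfected cis-regulated reporter units, 24 h exposure; DMSO serves as baseline for bidirectional curve fits.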

The nature of assay [7]: ATG_AP_2_CIS: Attagene CIS-FACTORIAL HepG2 Assay for human Activator Protein 2 (AP-2) (AID 2282932). The following applies: HepG2 AP-2 cis-reporter, Attagene transcription factor profiling; actives raise or lower the signal. An outline of the steps:
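HepG2, transient MRTU transfection, cis-regulated reporters; 24 h compound exposure; RNA isolated, RT-PCR, 6-FAM labelling, HpaI digest, CE fluorescence. DMSO = negative control/baseline, bidirectional fit.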

Assay [8] is described as follows: ATG_BRE_CIS: Attagene CIS-FACTORIAL HepG2 Assay for human Bone Morphogenetic Protein (BMP) Response Element (BRE) (AID 2282933). The following applies: HepG2 BMP response element reporter, Attagene transcription factor profiling; actives raise or lower the signal. The method in brief:
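Read-out: reporter mRNA induction quantified by RT-PCR and capillary electrophoresis after 24 h chemical exposure of transfected HepG2 cells. Endogenous factor activity on the BMP response element; gain or loss fitted against DMSO baseline.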

The nature of assay [9]: APR_HepG2_CellLoss_72hr: Apredica 72-hour HepG2 Assay for Cell Loss (AID 2282915). The following applies: high-content imaging. An outline of the steps:
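Cell number comes from Hoechst 33342-labelled nuclei, imaged at 20x after 3.7% formaldehyde fixation. Dosing was 0.39–200 uM, ten concentrations in duplicate, 0.5% DMSO final, for 72 h. Bidirectional fit relative to DMSO baseline.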

Assay [10] in a line: APR_HepG2_P-H2AX_72hr: Apredica 72-hour HepG2 Assay for H2AX Phosphorylation (AID 2282916).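 Note: phospho-histone H2A.x immunostain intensity per cell marking DNA damage.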 Particulars: imaging, actives raise or lower the signal. An outline of the steps:
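HepG2; cpd 0.39–200 uM ×10 conc, duplicates; 0.5% DMSO; 72 hr. Fix 3.7% formaldehyde 30 min RT, 0.5% Triton X-100 10 min. Anti-phospho-H2A.x 1:200 + Hoechst 2 ug/mL, 60 min RT; ArrayScan imaging.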

Assay [11] is described as follows: APR_HepG2_MitoMembPot_72hr: Apredica 72-hour HepG2 Assay for Mitochondrial Membrane Potential (AID 2282917). Particulars: imaging, actives raise or lower the signal. The method in brief:
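Membrane potential read by MitoTracker Red CMXRos (250 nM, 30 min, pre-fixation) fluorescence imaging of HepG2 after 72 hr exposure. Ten concentrations, 0.39–200 uM, duplicate wells, 0.5% DMSO; fitted in both directions against DMSO baseline.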

A short description of assay [12]: APR_HepG2_MitoticArrest_72hr: Apredica 72-hour HepG2 Assay for Mitotic Arrest (AID 2282918). Particulars: high-content imaging, actives raise or lower the signal. An outline of the steps: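 HepG2 cells were exposed for 72 hr to compound at 0.39–200 uM (10 concentrations, duplicate) in 0.5% v/v DMSO, fixed in 3.7% formaldehyde, immunostained for phospho-histone H3 with Hoechst 33342 and imaged by high-content fluorescence; bidirectional fits versus DMSO.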

Assay [13] can be described thus: APR_HepG2_MicrotubuleCSK_72hr: Apredica 72-hour HepG2 Assay for Microtubule CSK Stabilty (AID 2282919). Particulars: HepG2 microtubule cytoskeleton, high-content imaging, actives raise or lower the signal. An outline of the steps:
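Read-out is tubulin fluorescence intensity from high-content imaging of HepG2 cells, with nuclei identified by Hoechst 33342. Treatment lasts 72 h at 0.39–200 uM, and curves are fitted bidirectionally against the DMSO negative control.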

The nature of assay [14]: APR_HepG2_P-H2AX_24hr: Apredica 24-hour HepG2 Assay for H2AX Phosphorylation (AID 2282920). The following applies: high-content imaging, actives raise or lower the signal. An outline of the steps: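 HepG2 human liver cells were exposed for 24 hr to compounds at 0.39–200 uM in duplicate, with 0.5% v/v DMSO final. Fixed cells were immunostained for phospho-histone H2A.x plus Hoechst 33342, imaged by HCS fluorescence, and fitted bidirectionally against DMSO.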

The nature of assay [15]: APR_HepG2_StressKinase_72hr: Apredica 72-hour HepG2 Assay for Stress Kinase (AID 2282921). Particulars: HepG2 stress kinase (phospho-c-Jun) imaging, actives raise or lower the signal. The method in brief:
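Dose 0.39–200 uM (10 pts, duplicate), 0.5% DMSO; 72 h; fix 3.7% formaldehyde 30 min RT; Triton permeabilize; anti-phospho-c-Jun/Cy3 + Hoechst 60 min RT; image 20x; fit gain/loss vs DMSO.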

Assay [16] in a line: APR_HepG2_StressKinase_24hr: Apredica 24-hour HepG2 Assay for Stress Kinase (AID 2282922). The following applies: HepG2 stress kinase (phospho-c-Jun) imaging, actives raise or lower the signal. The method in brief: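 HepG2, 24 hr dosing, 0.39–200 uM in duplicate, 0.5% DMSO; formaldehyde fix (3.7%), 0.5% Triton X-100; anti-phospho-c-Jun + Cy3 secondary, Hoechst counterstain; ArrayScan imaging; bidirectional curve fit vs DMSO baseline.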

The nature of assay [17]: APR_HepG2_p53Act_72hr: Apredica 72-hour HepG2 Assay for p53 Activation (AID 2282923).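 Note: average cellular p53 protein immunofluorescence intensity in HepG2 cells.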 Particulars: high-content imaging, actives raise or lower the signal. The method in brief:
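10-pt conc. 0.39–200 uM, duplicate, 0.5% DMSO; 72 hr exposure; 3.7% formaldehyde fix, 0.5% Triton perm; sheep anti-p53/Cy5 + Hoechst; ArrayScan 20x, 6 images/well; gain/loss fit vs DMSO.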

Assay [18] is described as follows: APR_HepG2_MitoMass_72hr: Apredica 72-hour HepG2 Assay for Mitochondrial Mass (AID 2282924).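 Note: MitoTracker Red CMXRos stain intensity per cell imaged as mitochondrial mass.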 The following applies: high-content imaging, actives raise or lower the signal. An outline of the steps:
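HepG2, 72 hr cmpd, 10 conc 0.39–200 uM in dup, DMSO 0.5% v/v. MitoTracker Red CMXRos 250 nM 30 min pre-fix; formaldehyde 3.7% fix 30 min RT. HCS imaging, gain/loss fit vs DMSO.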

The nature of assay [19]: APR_HepG2_NuclearSize_72hr: Apredica 72-hour HepG2 Assay for Nuclear Size (AID 2282925). Particulars: high-content imaging, actives raise or lower the signal. An outline of the steps: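 HepG2; cpd 0.39–200 uM, 10 conc, duplicate; 72 h; DMSO 0.5% v/v; fix 3.7% formaldehyde 30 min RT; Triton permeabilization; Hoechst 2 ug/mL; HCS imaging 20x; nuclear diameter; gain/loss fit vs DMSO.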

Assay [20] has as its target Retinoic acid receptor alpha (Homo sapiens) (UniProt P10276). The experiment in a line: ATG_DR5_RAR_CIS: Attagene CIS-FACTORIAL HepG2 Assay for human Retinoic Acid Receptor Alpha (RARE), DR5 submotif (AID 2282934). Particulars: HepG2 Attagene cis-factorial RARE DR5 reporter, mRNA; actives raise or lower the signal. The method in brief: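 Transient MRTU transfection of HepG2; 24 h compound treatment; TriZol RNA, oligo(dT) RT, PCR, FAM labelling, capillary electrophoresis. Bidirectional fit vs DMSO. Endogenous TF activity at DR5 RARE.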

“And” between values parts separate entries of the source, which are not always exact repeats. Equal entries are not always repeated. Some structures have more than one record in an assay (separate samples or runs), and their calls can disagree. The source made the active and inactive calls. Rule for the calls: active = hit-call score of the fitted dose curve at least 0.9, where 1 is the maximum; inactive = score below 0.9.

Sequence of Retinoic acid receptor alpha (Homo sapiens) (P10276 whole entry, looked up): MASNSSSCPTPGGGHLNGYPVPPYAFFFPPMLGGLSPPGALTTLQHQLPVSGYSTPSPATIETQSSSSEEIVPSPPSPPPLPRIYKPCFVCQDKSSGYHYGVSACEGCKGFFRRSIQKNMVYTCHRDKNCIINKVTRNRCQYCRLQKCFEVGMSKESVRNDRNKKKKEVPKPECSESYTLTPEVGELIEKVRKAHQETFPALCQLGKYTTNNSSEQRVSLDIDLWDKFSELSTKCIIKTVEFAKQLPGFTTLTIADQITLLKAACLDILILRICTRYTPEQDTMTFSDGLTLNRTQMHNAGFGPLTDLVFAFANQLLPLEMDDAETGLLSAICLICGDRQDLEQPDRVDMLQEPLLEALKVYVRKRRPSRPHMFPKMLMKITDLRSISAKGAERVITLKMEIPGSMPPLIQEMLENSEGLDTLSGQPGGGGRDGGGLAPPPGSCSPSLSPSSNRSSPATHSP
Sequence of CCAAT/enhancer-binding protein beta (Homo sapiens) (P17676 whole entry, looked up): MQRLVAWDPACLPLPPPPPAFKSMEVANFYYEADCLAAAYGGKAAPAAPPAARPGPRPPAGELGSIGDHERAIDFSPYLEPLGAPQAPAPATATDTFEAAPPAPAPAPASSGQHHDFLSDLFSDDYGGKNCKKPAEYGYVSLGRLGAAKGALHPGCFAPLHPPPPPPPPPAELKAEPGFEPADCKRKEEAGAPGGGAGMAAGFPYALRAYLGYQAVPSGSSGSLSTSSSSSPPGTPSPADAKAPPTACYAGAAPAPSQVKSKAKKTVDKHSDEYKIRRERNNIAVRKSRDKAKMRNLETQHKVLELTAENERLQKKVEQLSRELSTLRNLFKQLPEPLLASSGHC
Sequence of Aryl hydrocarbon receptor (Homo sapiens) (P35869 whole entry, looked up): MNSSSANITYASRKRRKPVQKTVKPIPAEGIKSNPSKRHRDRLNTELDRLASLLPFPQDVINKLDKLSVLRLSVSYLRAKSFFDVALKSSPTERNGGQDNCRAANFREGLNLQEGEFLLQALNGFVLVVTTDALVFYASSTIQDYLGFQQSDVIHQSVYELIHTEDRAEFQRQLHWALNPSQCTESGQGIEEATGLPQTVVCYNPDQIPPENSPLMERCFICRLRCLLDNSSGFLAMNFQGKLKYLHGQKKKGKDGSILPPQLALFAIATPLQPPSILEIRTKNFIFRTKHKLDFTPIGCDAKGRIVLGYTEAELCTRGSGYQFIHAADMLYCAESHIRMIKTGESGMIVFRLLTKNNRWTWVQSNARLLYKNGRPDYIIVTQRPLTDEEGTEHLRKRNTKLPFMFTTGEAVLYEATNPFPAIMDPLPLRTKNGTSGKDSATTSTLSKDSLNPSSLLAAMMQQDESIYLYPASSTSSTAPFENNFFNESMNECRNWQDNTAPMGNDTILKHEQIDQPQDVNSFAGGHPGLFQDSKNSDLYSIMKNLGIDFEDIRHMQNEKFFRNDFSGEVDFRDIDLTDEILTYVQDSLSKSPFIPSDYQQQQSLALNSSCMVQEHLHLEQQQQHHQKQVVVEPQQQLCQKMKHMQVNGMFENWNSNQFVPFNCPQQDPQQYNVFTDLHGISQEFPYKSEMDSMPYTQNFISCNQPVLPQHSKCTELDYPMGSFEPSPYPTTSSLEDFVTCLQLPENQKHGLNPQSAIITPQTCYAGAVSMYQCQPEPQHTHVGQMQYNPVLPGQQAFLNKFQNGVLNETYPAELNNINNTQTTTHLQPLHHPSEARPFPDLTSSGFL

On to `FC(F)(F)c1ccc(Cl)c(Cl)c1`, for which the molecule was called inactive in assay [1], in assay [2], in [3], in assay [4], in assay [5] and in assay [6]. Further, the outcome in assay [7] and in assay [8] was inactive.
Take `CC/C(=C(\c1ccccc1)c1ccc(OCCN(C)C)cc1)c1ccccc1`: the concentration at half-maximal activity (AC50) was 13.3 µM (active) and 17.4 µM (active) in [9]; 53.9 µM (active) and 59 µM (active) in assay [10]; 30.7 µM (active) in assay [11]; 9.78 µM (active) and 3.59 µM (active) in assay [12]; 11.6 µM (active) and 19.7 µM (active) in assay [14]; 63.4 µM (active) and 100 µM (active) in assay [15]. The AC50 in assay [16] is 32.1 µM (active); in [17], 6.04 µM (active); in assay [18] it was 152 µM (active); in [19], 119 µM (active). Moreover, the call in assay [11], in assay [13], in assay [16], in [17], in assay [18] and in assay [19] was inactive. The call in assay [1], in assay [2], in [3], in [4], in assay [5] and in assay [6] was inactive. Besides, the call in [7], in assay [8] and in assay [20] was inactive.
On to `CCCOC(=O)CC`, for which the call in assay [1], in [2], in assay [3], in [4], in [5] and in assay [6] was inactive. Further, the call in assay [7] and in assay [8] was inactive.
With `CCCCCCCCSCc1cc(C)c(O)c(CSCCCCCCCC)c1`, the result in assay [1], in assay [2], in assay [3], in assay [4], in [5] and in [6] was inactive. Besides, the result in assay [7] and in assay [8] was inactive.
Regarding `C=C/C(C)=C/C/C=C(\C)CCC=C(C)C`, the result in assay [1], in [2], in [3], in assay [4], in [5] and in assay [7] was inactive. The molecule was classed as inactive in [8]. Besides, the AC50 in assay [6] was 125 µM (active).
On to `CC(C)N(c1ccccc1)C(C)C`, for which the result in assay [1], in [2], in [3], in assay [4], in assay [5] and in [6] was inactive. In addition, the call in assay [7] and in assay [8] was inactive.
